Screening data deposited in PubChem BioAssay by several laboratories.
IEC-6 tox = IEC-6 cytotoxicity, counter-screen for KLF5 inhibitors. luminescence viability. AID 1825. hit rate 0.78% among 290,000. inhibition, % at 5 µM; in the data active = inhibition above about 22%;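 also: 0% = plate median of test compound wells and 100% = cytotoxic reference compound wells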
KLF5 inh = inhibitors of KLF5 expression; DLD-1 KLF5 promoter-luciferase reporter, luminescence; inhibition, % at 5 µM; AID 1700; hit rate 0.23% among 290,000;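 active = inhibition above a per-plate limit of that plate's mean compound inhibition plus 3 SD, cut at about 60% in these data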;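 also: 0% = DMSO wells and 100% = LY294002 at 200 µM; higher means less KLF5 promoter-driven luciferase light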
APP transl inh = APP translation inhibition; SH-SY5Y APP 5'UTR-luciferase reporter, luminescence; inhibition, % at 2 µM; hit rate 0.82% among 190,000; AID 1285;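 active = inhibition above a set limit, derived from the sample mean plus 3 SD, cut at about 45% in these data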
Ba/F3 V617F tox = lowers viability of Ba/F3 cells expressing EpoR and JAK2V617F; ATP luminescence; inhibition, % at 5.6 µM; AID 1446; hit rate 1.1% among 220,000;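 active = inhibition above the campaign mean plus 3 SD over all tested compounds, cut at about 24% in these data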;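 also: cytokine-independent growth of Ba/F3 cells driven by EpoR plus mutant JAK2; 0% = DMSO-treated cells and 100% = JAK inhibitor I control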
aSyn UTR inh = MLPCN primary screen, SNCA 5' untranslated region | alpha-synuclein 5'UTR reporter, inhibitor activity | hit rate 0.82% among 300,000 | inhibition, % (tested at 7.5 µM); in the data active = inhibition above about 60%;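 also: H4 neuroglioblastoma cells stably carrying SNCA 5'UTR luciferase fusion; 0% = DMSO wells and 100% = positive control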
BaF3 parental = parental Ba/F3 viability inhibition as JAK2V617F counter-screen | hit rate 1.1% among 220,000 | inhibition, % at 5.6 µM | CellTiter-Glo ATP luminescence;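 active = inhibition above a per-campaign cutoff, the mean inhibition of all tested compounds plus 3 SD, cut at about 27% in these data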;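 also: 0% = DMSO wells and 100% = JAK Inhibitor I control wells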
Starred values were filed as active, the others as inactive; x = no result shown. Shown are actives, neighbours in structure and some others; about 2.2% of the full set was active somewhere.

SMILES	IEC-6 tox	KLF5 inh	APP transl inh	Ba/F3 V617F tox	aSyn UTR inh	BaF3 parental
CCc1ccc(/C=C2\SC(=S)N(CCCC(=O)Nc3ccc(C(=O)O)cc3)C2=O)cc1	10.1	28.7	x	x	108.6*	x
CCC(Cc1ccccc1)NS(=O)(=O)c1c(C)nc2scc(C)n2c1=O (stereo unspecified)	-8.5	-45.7	x	x	-16.2	x
CCN(c1ccccc1)S(=O)(=O)c1ccc(OC)c(NC(=O)CNC)c1	4.9	-24.2	-11.7	7.6	-5.8	29.6*
Cc1ccc2c(cnn2C(=O)CCC(=O)NC2CCCCC2)c1	1.4	3.1	x	x	-13.2	x
Cc1cc(C(=O)N/N=C2\CCCc3ccccc32)c(C)o1	8.5	-17.9	67.8*	0.2	-126.1	7.0
Cc1ccc(S(=O)(=O)N2CCC(NC(=O)c3ccccc3)CC2)cc1	4.1	-17.6	7.5	-0.7	22.6	90.0*
Cc1cc(C)c(S(=O)(=O)/N=C2/C=C(Sc3ncn[nH]3)C(=O)c3ccccc32)cc1C	13.6	-0.9	88.8*	40.6*	x	7.1
CC1=CC(C)(C)N2C(=O)C(=O)c3cc(OC(=O)c4ccco4)cc1c32	87.8*	27.1	65.8*	69.1*	-14.1	53.2*
COc1cc(Cl)ccc1NC(=O)COc1ccccc1C(=O)NN	4.6	-2.7	-20.6	0.8	-36.0	2.2
O=C(Nc1ccc(F)cc1)Nc1cc(OCC(F)(F)F)cc(OCC(F)(F)F)c1	5.8	-15.6	17.7	5.6	86.0*	1.6
CCOC(=O)c1c(C)oc2cc(Cl)c(O)c(CN(C)C)c12	5.9	-91.1	x	0.4	-57.2	2.2
Nc1cccc2nc3ccccc3cc12	21.7	56.0	x	41.3*	100.6*	29.0*
COc1ccccc1C(=O)NNC(=O)C(=O)NC1CCCCC1	-6.2	-19.8	x	x	21.3	x
CN1CCN(S(=O)(=O)c2ccc(N3CCN(C(c4ccccc4)c4ccccc4)CC3)nc2)CC1	-1.9	3.0	-20.3	1.4	0.2	4.3
O=c1cc(CSc2nnc(-c3cccs3)n2Cc2ccccc2)nc2sc3ccccc3n12	1.8	-5.5	5.2	43.0*	-16.4	54.9*
S=C(NCCc1ccccc1)NCCN1CCOCC1	4.8	-39.1	x	x	-30.1	x
COc1ccccc1/C=C/C(=O)c1cc(Br)ccc1OC(=O)c1ccco1	7.5	-11.7	-43.9	2.6	-14.6	5.9
COC(=O)CS(=O)(=O)c1nnc([C@H](Cc2ccccc2)NC(=O)OC(C)(C)C)o1	1.2	-14.3	22.9	-2.6	19.5	1.2
CCn1cc(CN2CCC(C(=O)Nc3cccc(-c4cccc(OC)c4)c3)CC2)c(C)n1	3.2	-0.9	x	x	-14.1	x
COc1cccc(NC(=O)CCNC(=O)C2CCN(S(=O)(=O)c3ccc(F)cc3)CC2)c1	8.8	-2.9	x	x	10.3	x
c1c2c(cc3sc(N4CCOCC4)nc13)OCCO2	9.3	8.6	-81.2	9.2	94.2*	7.3
O=C(CN1CCN(c2ccccn2)CC1)Nc1cccc(Br)c1	7.8	-11.0	x	x	11.4	x
COc1ccc(-c2nc(NC(=O)c3n[nH]c(=O)c4ccccc34)sc2C)cc1	21.9*	-18.1	16.0	1.9	39.6	8.2
COc1ccc(-n2c(CCC(=O)O)ccc2-c2ccccc2)cc1	-8.0	-33.6	-4.8	18.3	-8.2	29.4*
Cn1c(-c2ccccc2)c[n+]2c1-c1ccccc1C2	4.7	-10.6	-9.2	85.0*	-17.2	63.2*
SMILES	IEC-6 tox	KLF5 inh	APP transl inh	Ba/F3 V617F tox	aSyn UTR inh	BaF3 parental
CCOc1ccc(C(=O)Nc2ccc3nc(N4CCN(CC)CC4)cc(C)c3c2)cc1	8.5	-24.7	x	x	66.5*	x
CC(C)c1cc(C(=O)Nc2cc(Br)ccc2O)no1	-3.8	-109.6	-37.9	27.3*	-290.8	29.1*
Oc1ccc(C=Nc2ccc3ncccc3c2)c(O)c1	-1.0	-7.5	-53.7	-1.1	-12.2	1.1
CC(=O)Nc1cccc(C(=O)/C=C/c2ccc(F)cc2)c1	2.8	-1.9	-25.0	-7.3	-103.1	-1.0
Cc1cccc2c1ncc1c(=O)n(-c3ccccc3)[nH]c12	-6.1	-160.7	x	x	-145.9	x
CCOC(=O)C1=C(COC(=O)c2cccc(NC(C)=O)c2)NC(=O)NC1C (stereo unspecified)	x	x	x	x	14.3	x
CCc1ccc(/C=C/C(=O)c2cc(Br)ccc(=O)c2O)cc1	1.0	-22.9	-5.4	-3.0	72.1*	-1.9
CCn1c(C)[n+](CC)c2ccc(C(=O)N(C)c3ccccc3)cc21	6.4	-14.4	16.5	4.2	7.9	4.0
Cc1ccc(-c2nn3cnnc3c3ccccc23)cc1C	13.6	-6.7	-30.9	4.2	64.2*	6.9
C=CCOc1c(Br)cc(/C=N/Nc2ccc(C(=O)O)cc2)cc1OCC	39.4*	-7.7	-104.5	11.8	-123.1	5.8
COc1cccc(Cn2c(-c3nonc3N)nc3ccccc32)c1	8.6	-37.7	91.9*	85.8*	95.8*	79.3*
COc1ccc(C2NCCc3cc(OC)c(OC)cc32)cc1OC (stereo unspecified)	-1.1	-5.7	58.7*	-0.3	-8.3	1.6
Cc1ccc(NC(=O)CSc2nnc(-c3ccco3)c(-c3ccco3)n2)cc1	-20.2	-5.8	31.3	0.8	22.0	0.6
Nc1nc(NC2CCCCC2)nc(NCCO)c1[N+](=O)[O-]	-5.1	-20.1	x	x	31.9	x
CCCS(=O)(=O)N1CCCC(c2nc(-c3ccc(OC)cc3)no2)C1 (stereo unspecified)	-2.8	-5.5	-8.6	-2.5	-6.2	4.0
O=C(N/N=C/c1ccc(O)c2ncccc12)c1cccc(Br)c1	20.0	4.7	62.7*	91.9*	66.6*	52.2*
O=C(/C=C/c1ccccc1)Nc1cccnc1	-0.8	-88.5	x	x	-143.4	x
Cc1cc(Cl)ccc1NC(=S)NCc1ccc(F)cc1	2.5	-14.3	x	x	3.8	x
CN1/C(=C/c2cccc[n+]2CCO)Sc2ccccc21	3.0	-18.1	x	x	-0.6	x
NC(=S)N=Nc1ccc(NN=C(N)N)cc1	-7.4	-7.3	x	x	68.4*	x
Cc1nnc(-c2ccccc2)c(=O)n1/N=C/c1c(O)ccc2ccccc12	-1.9	29.5	60.9*	2.2	83.1*	6.0
CCOc1ccc(-n2ccc(=O)c(C(=O)O)n2)cc1	0.3	-1.9	x	x	5.3	x
NC(=O)CCCn1c(C(=O)c2cc(Cl)c(N)c(Cl)c2)c2ccc([N+](=O)[O-])cc2[n+]1[O-]	x	x	x	x	71.4*	x
CCOC(=O)c1ccc(NC(=O)Cn2nnc3ccccc32)cc1	-2.1	-203.1	-71.4	-2.6	x	59.4*
CC(C)C(=O)Nc1ccc(C(=O)N/N=C/c2cc(Br)cc(Br)c2O)cc1	0.1	-36.5	45.7*	3.3	7.7	5.2
Cc1ccc(NC(=O)c2ccc(C(=O)c3ccccc3)cc2)nc1	x	x	x	x	-108.9	x
O=C(N/N=C(\Cc1ncc[nH]1)c1ccccc1)c1ccccc1	1.1	-42.4	0.9	-2.5	74.2*	3.7
COC(=O)[C@H](Cc1ccccc1)NC(=O)O[C@@H]1C(=O)c2cc(Br)ccc2O[C@H]1c1cccc(OC)c1	-1.9	-9.5	3.8	-4.2	-20.5	2.7
C=CCn1c(NCCc2ccccc2)nc2c1c(=O)n(C)c(=O)n2C	-1.0	-27.1	-0.8	4.8	11.5	30.9*
